CYP2C9 inh: inhibitors of human CYP2C9; CYP2C9 Supersomes, luciferin-H conversion, luminescence; P11712; inhibition, % at 5 µM; actives 20% (n = 96,000);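 active = blocking of liver enzyme CYP2C9 beyond about 50% at 5 µM, limit read from the data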
CYP2C19 inh: blocks human cytochrome P450 2C19. P33261. CYP2C19 Supersomes, luciferin-H EGE luminescence, 30 min. AID 778. inhibition, % at 5 µM. actives 21% (n = 96,000);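 active = CYP2C19 inhibition above a set limit at 5 µM in the primary screen, cut at about 50% in these data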
Target sequence (P33261 whole entry, looked up): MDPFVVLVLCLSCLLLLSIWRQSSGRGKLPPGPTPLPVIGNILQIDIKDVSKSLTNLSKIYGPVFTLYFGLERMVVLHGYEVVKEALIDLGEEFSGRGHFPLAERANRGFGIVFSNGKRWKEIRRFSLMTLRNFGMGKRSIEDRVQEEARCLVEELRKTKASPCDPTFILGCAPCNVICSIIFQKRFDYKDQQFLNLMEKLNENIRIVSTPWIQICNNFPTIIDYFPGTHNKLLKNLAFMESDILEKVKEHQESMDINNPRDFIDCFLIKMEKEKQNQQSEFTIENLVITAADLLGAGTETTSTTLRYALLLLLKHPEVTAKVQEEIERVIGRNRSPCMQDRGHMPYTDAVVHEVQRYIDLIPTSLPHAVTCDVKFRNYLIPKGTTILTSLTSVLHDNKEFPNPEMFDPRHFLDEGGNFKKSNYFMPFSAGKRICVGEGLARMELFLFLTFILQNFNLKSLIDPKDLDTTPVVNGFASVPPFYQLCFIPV
Mac1 fbg enh: enhancers of human CD11b/CD18 binding to fibrinogen. K562 CD11b/CD18 adhesion to fibrinogen, ATPlite luminescence. actives 0.07% (n = 93,000). activation, % at 10 µM. P05107+P11215;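 active = 10 µM primary screen giving 50% or more activity, confirmed by 40% or more on retest at that dose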
CYP2C19 activ: cytochrome P450 2C19 (human) activation; P33261; recombinant CYP2C19, luciferin-H EGE luminescence; hits give high values; 0 = fully inhibited enzyme, 1 = untreated enzyme; activation factor at 5 µM; 96,000 tested, under 10 active; AID 1025;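 active = activation factor of at least 2 at 5 µM in the primary screen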
CYP2C9 activ: increases human cytochrome P450 2C9 activity. recombinant CYP2C9, luciferin-H conversion, luminescence; hits give high values; factor 1 = untreated enzyme, 0 = blocked. activation factor at 5 µM. actives 1.4% (n = 96,000);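 active = activation factor of 2 or more for CYP2C9 at a 5 µM dose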
Mac1 fbg inh: inhibitors of human CD11b/CD18 binding to fibrinogen. P05107+P11215. K562 CD11b/CD18 adhesion to fibrinogen, ATPlite luminescence; Mn2+ added to activate the integrin. inhibition, % at 10 µM. actives 0.54% (n = 93,000). AID 1497;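 active = primary inhibition of 50% or more at 10 µM, then 40% or more on retest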
Large screens that a line does not name were inactive. The list is not random: actives were taken first. Their share in the collection is about 28%.

COCCn1c(SCC(=O)N2CCCC2)nnc1-c1ccoc1C	none
COC(=O)c1ccc(/C=N\NC(=O)c2ccc(C)cc2Cl)cc1	none (no result: Mac1 fbg enh, Mac1 fbg inh)
CCc1nc2ccccc2n1CC(=O)N(C(C)CC)C1CCS(=O)(=O)C1 (stereo not drawn)	none
Cc1ccc(-c2nc3ncccn3c2Nc2ccc3c(c2)OCCO3)cc1	none
CCn1c(SCC(=O)NC(C)(C)C)nnc1-c1ccccn1	CYP2C19 inh 73
Cc1nc(SCC(=O)NC(C)(C#N)C2CC2)c2c(-c3cccs3)csc2n1 (stereo not drawn)	none (no result: CYP2C9 inh, CYP2C19 inh, CYP2C19 activ, CYP2C9 activ)
O=S(=O)(Nc1ccccc1N1CCCCC1)c1ccc(Cl)s1	CYP2C19 inh 57
Cc1ccc(-n2nnnc2SCc2ccccn2)cc1C	CYP2C19 inh 57
Cc1ccc(S(=O)(=O)C(C#N)c2nc3ccccc3nc2OC(C)C)cc1 (stereo not drawn)	none (no result: Mac1 fbg inh)
COc1ccc(CCNC(=O)CCC(=O)N2CCN(S(=O)(=O)c3ccc(Cl)cc3)CC2)cc1OC	none
O=C(O)/C=C/C(=O)Nc1ccccc1C(=O)Nc1ccccc1	none
Cc1ccccc1Nc1nc(N)nc(CSc2nc3ccccc3c(=O)n2C)n1	CYP2C9 inh 82, CYP2C19 inh 68
CCCn1nnc(NC(=O)c2cccc(OCC(C)C)c2)n1	none
COc1cc(NC(=O)C2CCCN2C(=O)OCc2ccccc2)cc(OC)c1 (stereo not drawn)	none
CC(=O)Nc1ccc(S(=O)(=O)N2CCSC2c2ccccc2)cc1 (stereo not drawn)	CYP2C19 inh 59
Cc1cc(C)n(S(=O)(=O)c2cc(C)c(C)cc2C)n1	none
CCOC(=O)c1cccc(NC(=O)CCc2nc(-c3ccc(C)cc3)no2)c1	none
Cc1ccc2c3c(c(SCC(=O)Nc4nccs4)nc2c1)CCCC3	none (no result: Mac1 fbg enh, Mac1 fbg inh)
CN(Cc1ccccc1)C(=O)[C@H]1CCC(=O)N1Cc1ccco1	none
COc1cc(OC)cc(C(=O)Nc2ccccc2N2CCOCC2)c1	none
Clc1ccc(CSc2nnc(-c3ccccn3)n2Cc2ccco2)c(Cl)c1	none
Cc1nn(Cc2ccc(F)cc2)c(C)c1NC(=O)c1cnn2c1NC(c1ccccc1)CC2C(F)(F)F (stereo not drawn)	CYP2C9 inh 67
O=C(O)C1CC(=O)N(c2ccc(F)c(F)c2)C1 (stereo not drawn)	none
Cn1c(=O)cc(SCC(=O)N2CCN(Cc3ccc4c(c3)OCO4)CC2)c2ccccc21	CYP2C9 inh 52
COc1ccc(NC(=O)c2ccccc2NC(=O)CSc2ccc(Cl)cc2)cc1	CYP2C9 inh 62, CYP2C19 inh 62
COc1ccc(C(=O)Nc2ncc3c(n2)CC(c2ccco2)CC3=O)cc1 (stereo not drawn)	none
CC(=O)Nc1ccc(S(=O)(=O)NNC(=O)COc2cccc3ccccc23)cc1	none (no result: CYP2C9 inh, CYP2C19 inh, CYP2C19 activ, CYP2C9 activ)
Cc1ccc(NC(=O)C2C3C=CC4(CN(Cc5cccnc5)C(=O)C24)O3)cc1 (stereo not drawn)	none
O=C(O)Cn1nc(C(F)(F)F)c2c1CCC2	none
COc1cc(NS(=O)(=O)c2ccc(C)cc2C)cc(OC)c1OC	CYP2C9 inh 67
Cc1ccc(-c2nc(-c3ccccn3)no2)cc1Cl	Mac1 fbg inh 70.6
Cc1cccc(NC(=O)CCc2ccc(C)o2)c1	CYP2C19 inh 90.4
Cc1ccc(OCC(=O)N2CCN(c3ccc([N+](=O)[O-])c(N4CCOCC4)c3)CC2)cc1	CYP2C9 inh 57
O=C(NCc1cccnc1)Nc1cccc(NC(=O)NCc2cccnc2)c1	none
O=C(CNC(=S)N(Cc1ccccc1F)C1CCCCC1)NC1CC1	none
COc1ccccc1CNC(=O)c1ccc(S(=O)(=O)N2CCCC2)cc1	none
Cn1c(Sc2ccc(C(F)(F)F)cc2[N+](=O)[O-])nnc1-c1ccccc1	CYP2C9 activ 2
CC(=O)NC1(c2ccccc2)CCN(Cc2nnnn2C(C)(C)C)CC1	CYP2C19 inh 67
C=CCSc1nc(C)c2cc(C)cc(C)c2n1	none
Cn1c(Cn2cnc3ccccc32)nnc1SCC(=O)CC(=O)Nc1ccccc1	CYP2C9 inh 70
CCCCN(CC)C(=O)Cc1cn(C)c2ccccc12	CYP2C19 inh 95, CYP2C9 activ 3.4
CCN(CC)S(=O)(=O)c1ccc(N2CCOCC2)c(NC(=O)C(=O)c2c(-c3ccccc3)cc3ccccn23)c1	CYP2C9 inh 86
Cc1ccc(C(=O)NC(c2ccccc2)C(Cl)Cl)cc1 (stereo not drawn)	none (no result: CYP2C9 inh, CYP2C19 inh, CYP2C19 activ, CYP2C9 activ)
CCc1c(C)sc2nc(C(C)C)nc(SCC(=O)N3CCc4ccccc4C3)c12	CYP2C9 inh 97
COc1ccc(-c2nnn(CCC(=O)O)n2)cc1	none
Cn1c(-c2ccccc2)cnc1SCc1nc2ccccc2c(=O)[nH]1	CYP2C19 inh 99.6
C/C(N)=C(/C#N)C(=O)CSc1nnc(SCc2ccc(Cl)cc2)s1	CYP2C9 inh 70.6
Cc1c(C(=O)N2CCN(c3ccccn3)CC2)sc2ncnc(N3CCOCC3)c12	CYP2C9 inh 57.5
CC1CN(c2nc3ccccn3c(=O)c2/C=C(\C#N)S(=O)(=O)c2ccccc2)CC(C)O1 (stereo not drawn)	CYP2C9 inh 83.9, CYP2C19 inh 84.6
O=C(CN(C1CC1)S(=O)(=O)c1ccc(S(=O)(=O)NC2CCCCC2)cc1)Nc1ccccc1	CYP2C9 inh 95.6, CYP2C19 inh 97.2
CCc1ccccc1NC(=O)CCc1nc(-c2ccc(C)cc2)no1	none (no result: Mac1 fbg enh, Mac1 fbg inh)
Cc1ccc(NC(=O)NC2=N/C(=C(/C#N)C(=O)N3CCCC3)c3ccccc32)cc1	CYP2C9 inh 98, CYP2C19 inh 89
COC(=O)c1ccc(Oc2coc3cc(OCc4ccc([N+](=O)[O-])cc4)ccc3c2=O)cc1	none (no result: CYP2C9 inh, CYP2C19 inh, CYP2C19 activ, CYP2C9 activ)
CS(=O)(=O)N1CCCC(C(=O)NCc2cccs2)C1 (stereo not drawn)	none
Cc1ccc(CSc2nnc(-c3ccco3)o2)cc1	CYP2C9 inh 62.6
COC(=O)c1cc(NC(=O)CC2NC3CCCCC3NC2=O)cc(C(=O)OC)c1 (stereo not drawn)	none
CCN(CC)S(=O)(=O)c1ccc2oc(SCC(=O)NCc3ccccc3)nc2c1	CYP2C9 inh 90.3, CYP2C19 inh 97.2
CS(=O)(=O)c1ccc2nc(NC(=O)C3COc4ccccc4O3)sc2c1 (stereo not drawn)	CYP2C9 inh 76
Cc1ccccc1CS(=O)(=O)Cc1ccc(C(=O)NCc2ccccn2)o1	none (no result: Mac1 fbg enh, Mac1 fbg inh)
O=C(COC(=O)Cn1cnc2ccccc21)NCCc1ccc(Cl)cc1	none
Cc1cccc(OCC(=O)Nc2nc3ccc([N+](=O)[O-])cc3s2)c1C	none (no result: Mac1 fbg enh, Mac1 fbg inh)
CCOC(=O)C1CCN(S(=O)(=O)c2cc(Br)cc3c2N(C(=O)C2CC2)CC3)CC1	CYP2C19 inh 60
O=C(O)CC(Cc1ccc(Cl)cc1)C(=O)NCc1ccccc1 (stereo not drawn)	none (no result: CYP2C9 inh, CYP2C19 inh, CYP2C19 activ, CYP2C9 activ)
CCc1ccccc1NC(=O)CSc1nc2ccccc2n1CC(=O)N(C)C	CYP2C9 inh 56.1, CYP2C19 inh 79.1
COc1ccc(S(=O)(=O)Nc2cc3c(C(C)=O)c(C)oc3c3ccccc23)cc1	CYP2C9 inh 84, CYP2C19 inh 93

Compound activity: PubChem, Sanford-Burnham Center for Chemical Genomics
